The results in this text go back to paper PMC7862700, “An all-to-all approach to the identification of sequence-specific readers for epigenetic DNA modifications on cytosine”.

Common to all, as to experiment: DAPPL (digital affinity profiling via proximity ligation, sequencing); 10 mM Tris-HCl pH 7.5, 50 mM NaCl, 1 mM DTT, 4% glycerol, room temperature, 30 min; GST-TFs on glutathione beads, 16-mer random dsDNA library, 0.1% formaldehyde crosslink after washing; high values mean tight binding
Assay [1] has as its target T1, FLI1 (Homo sapiens, UniProt Q01543 1-452).
T1 sequence: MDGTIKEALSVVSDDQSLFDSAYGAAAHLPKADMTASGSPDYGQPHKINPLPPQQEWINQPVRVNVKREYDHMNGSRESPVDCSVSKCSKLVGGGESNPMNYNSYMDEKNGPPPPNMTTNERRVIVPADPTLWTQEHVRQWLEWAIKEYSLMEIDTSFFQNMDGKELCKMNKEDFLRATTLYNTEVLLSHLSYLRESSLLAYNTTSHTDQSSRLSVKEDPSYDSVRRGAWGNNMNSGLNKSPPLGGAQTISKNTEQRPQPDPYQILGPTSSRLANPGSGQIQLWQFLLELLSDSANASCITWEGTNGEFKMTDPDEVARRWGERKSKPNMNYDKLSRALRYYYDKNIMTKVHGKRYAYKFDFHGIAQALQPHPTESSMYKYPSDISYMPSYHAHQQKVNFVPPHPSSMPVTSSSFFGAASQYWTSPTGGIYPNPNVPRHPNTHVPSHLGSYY
To be noted: protein: recombinant; tags: N-terminal GST; dsDNA, one strand shown. The gist of the method:
(§1)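 After expression in yeast as GST fusions, human transcription factors were bound to glutathione beads, DNA-barcoded and mixed with a tag-only sample. The pools were incubated with 200 nmole of a 16-mer random double-stranded DNA library in Tris/NaCl/DTT/glycerol buffer (30 min, room temperature), washed and crosslinked with 0.1% formaldehyde. Proximity ligation with BsaI/T4 ligase ran for 1 h at 37 °C, before PCR amplification and sequencing on an Illumina NextSeq500. Binding signal is a hexamer's read frequency for a factor divided by its frequency for the tag-only sample.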

The target of assay [2] is T2, ELK1 (Homo sapiens, UniProt P19419 1-428).
T2 sequence: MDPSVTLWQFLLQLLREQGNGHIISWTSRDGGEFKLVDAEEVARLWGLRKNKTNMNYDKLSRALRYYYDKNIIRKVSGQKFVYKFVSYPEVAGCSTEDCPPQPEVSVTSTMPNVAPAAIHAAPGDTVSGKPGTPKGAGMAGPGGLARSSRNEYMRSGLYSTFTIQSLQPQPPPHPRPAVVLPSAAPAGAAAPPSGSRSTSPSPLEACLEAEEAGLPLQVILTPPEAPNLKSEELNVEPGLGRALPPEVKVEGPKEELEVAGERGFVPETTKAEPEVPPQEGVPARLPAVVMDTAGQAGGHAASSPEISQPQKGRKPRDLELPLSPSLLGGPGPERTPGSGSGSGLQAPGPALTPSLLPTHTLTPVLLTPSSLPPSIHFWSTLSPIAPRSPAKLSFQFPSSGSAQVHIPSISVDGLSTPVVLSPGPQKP
The conditions noted are these: protein: recombinant; tags: N-terminal GST; dsDNA, one strand shown. The gist of the method:
as §1

Assay [3] deals with T3, GABPA (Homo sapiens, UniProt Q06546 1-454).
T3 sequence: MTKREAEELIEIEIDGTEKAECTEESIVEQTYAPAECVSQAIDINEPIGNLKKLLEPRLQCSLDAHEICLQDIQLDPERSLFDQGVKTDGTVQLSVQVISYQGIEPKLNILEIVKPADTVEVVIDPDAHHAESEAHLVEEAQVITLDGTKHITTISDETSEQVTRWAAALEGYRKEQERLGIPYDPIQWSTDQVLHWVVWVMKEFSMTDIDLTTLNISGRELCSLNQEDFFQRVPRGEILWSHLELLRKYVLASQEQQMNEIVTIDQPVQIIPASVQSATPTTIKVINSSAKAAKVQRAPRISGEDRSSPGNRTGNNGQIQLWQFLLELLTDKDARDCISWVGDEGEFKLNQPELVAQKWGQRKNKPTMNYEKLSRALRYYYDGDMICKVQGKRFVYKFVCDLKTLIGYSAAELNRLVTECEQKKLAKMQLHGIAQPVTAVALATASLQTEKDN
The conditions noted are these: protein: recombinant; tags: N-terminal GST; dsDNA, one strand shown. The gist of the method: as §1

The target in assay [4] is T4, ERG (Homo sapiens, UniProt P11308 1-479).
T4 sequence: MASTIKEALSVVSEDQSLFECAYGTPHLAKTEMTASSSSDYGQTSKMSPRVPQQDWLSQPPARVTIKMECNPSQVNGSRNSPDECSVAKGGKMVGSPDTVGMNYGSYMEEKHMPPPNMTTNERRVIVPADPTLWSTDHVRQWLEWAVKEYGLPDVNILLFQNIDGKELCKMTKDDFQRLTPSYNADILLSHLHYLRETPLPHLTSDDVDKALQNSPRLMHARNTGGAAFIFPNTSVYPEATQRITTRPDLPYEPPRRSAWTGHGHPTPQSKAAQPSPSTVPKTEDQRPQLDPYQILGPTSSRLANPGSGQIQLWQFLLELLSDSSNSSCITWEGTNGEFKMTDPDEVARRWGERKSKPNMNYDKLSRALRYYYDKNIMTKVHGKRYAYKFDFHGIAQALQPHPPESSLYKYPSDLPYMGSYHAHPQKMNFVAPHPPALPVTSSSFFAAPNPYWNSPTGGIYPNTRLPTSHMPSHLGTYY
To be noted: protein: recombinant; tags: N-terminal GST; dsDNA, one strand shown. The gist of the method:
as §1

Assay [5] deals with ELF1 (Homo sapiens, UniProt P32519 1-619). To be noted: protein: recombinant; tags: N-terminal GST; dsDNA, one strand shown. The gist of the method: as §1
Chain of ELF1 (P32519 whole entry): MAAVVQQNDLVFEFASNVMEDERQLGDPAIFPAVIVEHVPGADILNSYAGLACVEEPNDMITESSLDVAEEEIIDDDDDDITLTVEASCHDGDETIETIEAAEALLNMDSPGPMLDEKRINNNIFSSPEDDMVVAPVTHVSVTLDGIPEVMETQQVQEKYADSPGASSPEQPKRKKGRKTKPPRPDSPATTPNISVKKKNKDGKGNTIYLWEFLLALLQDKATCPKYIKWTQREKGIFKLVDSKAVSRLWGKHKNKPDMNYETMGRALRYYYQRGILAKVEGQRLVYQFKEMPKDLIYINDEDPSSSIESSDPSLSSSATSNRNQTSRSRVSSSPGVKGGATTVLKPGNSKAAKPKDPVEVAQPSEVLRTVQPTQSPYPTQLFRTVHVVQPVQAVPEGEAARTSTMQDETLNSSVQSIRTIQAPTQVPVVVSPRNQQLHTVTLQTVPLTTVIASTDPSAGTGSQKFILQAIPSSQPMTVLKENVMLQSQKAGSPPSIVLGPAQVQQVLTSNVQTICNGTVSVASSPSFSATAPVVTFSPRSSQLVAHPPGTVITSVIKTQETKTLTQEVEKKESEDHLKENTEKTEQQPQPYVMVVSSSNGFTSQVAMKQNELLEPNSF
Assay [6] has as its target T5, EHF (Homo sapiens, UniProt Q9NZC4 1-300).
T5 sequence: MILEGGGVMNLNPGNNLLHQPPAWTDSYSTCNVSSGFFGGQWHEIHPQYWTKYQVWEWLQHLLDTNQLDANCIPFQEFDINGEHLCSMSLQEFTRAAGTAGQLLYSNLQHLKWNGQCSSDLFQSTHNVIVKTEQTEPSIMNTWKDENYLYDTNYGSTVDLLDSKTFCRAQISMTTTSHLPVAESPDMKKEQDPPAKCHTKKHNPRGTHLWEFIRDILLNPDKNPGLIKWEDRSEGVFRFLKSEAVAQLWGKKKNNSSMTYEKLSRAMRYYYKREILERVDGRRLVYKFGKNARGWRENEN
The conditions noted are these: protein: recombinant; tags: N-terminal GST; dsDNA, one strand shown. The gist of the method: as §1

The target in assay [7] is SPI1 (Homo sapiens, UniProt P17947 1-270). The conditions noted are these: protein: recombinant; tags: N-terminal GST; dsDNA, one strand shown. The gist of the method:
as §1

Assay [8] has as its target SPIB (Homo sapiens, UniProt Q01892 1-262). The conditions noted are these: protein: recombinant; tags: N-terminal GST; dsDNA, one strand shown. The gist of the method:
as §1

For assay [9], the target named is T6, ELK3 (Homo sapiens, UniProt P41970 1-407).
T6 sequence: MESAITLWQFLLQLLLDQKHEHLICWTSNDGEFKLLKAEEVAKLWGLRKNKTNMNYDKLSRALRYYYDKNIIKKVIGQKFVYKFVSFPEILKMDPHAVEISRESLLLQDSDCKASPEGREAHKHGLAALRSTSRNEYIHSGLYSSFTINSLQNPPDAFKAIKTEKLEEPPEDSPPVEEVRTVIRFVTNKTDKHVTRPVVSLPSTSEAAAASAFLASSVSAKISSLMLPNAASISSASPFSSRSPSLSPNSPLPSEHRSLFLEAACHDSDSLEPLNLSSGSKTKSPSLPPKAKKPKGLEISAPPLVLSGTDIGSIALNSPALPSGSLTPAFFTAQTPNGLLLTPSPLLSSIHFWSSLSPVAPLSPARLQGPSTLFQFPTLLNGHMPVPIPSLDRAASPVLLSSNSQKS
To be noted: protein: recombinant; tags: N-terminal GST; dsDNA, one strand shown. The gist of the method:
as §1

The target in assay [10] is T7, FEV (Homo sapiens, UniProt Q99581 1-238).
T7 sequence: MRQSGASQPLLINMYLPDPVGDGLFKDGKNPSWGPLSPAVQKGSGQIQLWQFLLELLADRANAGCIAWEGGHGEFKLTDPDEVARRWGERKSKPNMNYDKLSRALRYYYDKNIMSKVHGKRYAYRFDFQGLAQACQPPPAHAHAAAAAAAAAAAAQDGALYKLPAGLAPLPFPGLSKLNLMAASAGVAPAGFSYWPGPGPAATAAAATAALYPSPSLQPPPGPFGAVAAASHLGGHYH
To be noted: protein: recombinant; tags: N-terminal GST; dsDNA, one strand shown. The gist of the method:
as §1

Assay [11] deals with ETV5 (Homo sapiens, UniProt P41161 1-510). The conditions noted are these: protein: recombinant; tags: N-terminal GST; dsDNA, one strand shown. The gist of the method:
as §1

For assay [12], the target named is HSF1 (Homo sapiens, UniProt Q00613 1-529). To be noted: protein: recombinant; tags: N-terminal GST; chain copies: 3; dsDNA, one strand shown. The gist of the method:
as §1

In assay [13] the target is T8, SPIC (Homo sapiens, UniProt Q8N5J4 1-248).
T8 sequence: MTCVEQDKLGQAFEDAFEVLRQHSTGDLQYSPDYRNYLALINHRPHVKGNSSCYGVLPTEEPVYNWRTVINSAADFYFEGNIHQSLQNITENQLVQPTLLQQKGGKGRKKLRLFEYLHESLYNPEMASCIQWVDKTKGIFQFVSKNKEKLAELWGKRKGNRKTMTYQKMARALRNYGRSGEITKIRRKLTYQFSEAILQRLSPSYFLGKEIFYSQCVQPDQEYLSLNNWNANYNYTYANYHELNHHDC
The conditions noted are these: protein: recombinant; tags: N-terminal GST; dsDNA, one strand shown. The gist of the method: as §1

The target of assay [14] is ELF4 (Homo sapiens, UniProt Q99607 1-663). To be noted: protein: recombinant; tags: N-terminal GST; dsDNA, one strand shown. The gist of the method: as §1
Chain of ELF4 (Q99607 whole entry): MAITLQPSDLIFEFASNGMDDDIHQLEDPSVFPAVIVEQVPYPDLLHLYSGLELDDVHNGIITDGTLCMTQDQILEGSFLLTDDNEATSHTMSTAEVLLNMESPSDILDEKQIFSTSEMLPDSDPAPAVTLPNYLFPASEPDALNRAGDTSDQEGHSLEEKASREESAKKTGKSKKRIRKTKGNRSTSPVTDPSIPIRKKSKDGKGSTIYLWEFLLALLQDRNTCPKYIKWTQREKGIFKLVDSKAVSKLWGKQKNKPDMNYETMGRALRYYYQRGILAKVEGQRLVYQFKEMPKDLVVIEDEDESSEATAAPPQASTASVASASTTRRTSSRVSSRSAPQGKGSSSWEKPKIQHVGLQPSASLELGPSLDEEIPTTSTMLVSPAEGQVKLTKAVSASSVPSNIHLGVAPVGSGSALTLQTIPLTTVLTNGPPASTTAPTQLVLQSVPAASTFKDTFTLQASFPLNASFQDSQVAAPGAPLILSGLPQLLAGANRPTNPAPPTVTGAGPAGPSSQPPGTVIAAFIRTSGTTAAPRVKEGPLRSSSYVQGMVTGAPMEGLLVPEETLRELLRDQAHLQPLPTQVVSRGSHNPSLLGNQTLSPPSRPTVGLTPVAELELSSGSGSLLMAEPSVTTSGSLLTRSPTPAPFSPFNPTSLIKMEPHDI
The target in assay [15] is T9, ELK4 (Homo sapiens, UniProt P28324-2 1-405).
T9 sequence: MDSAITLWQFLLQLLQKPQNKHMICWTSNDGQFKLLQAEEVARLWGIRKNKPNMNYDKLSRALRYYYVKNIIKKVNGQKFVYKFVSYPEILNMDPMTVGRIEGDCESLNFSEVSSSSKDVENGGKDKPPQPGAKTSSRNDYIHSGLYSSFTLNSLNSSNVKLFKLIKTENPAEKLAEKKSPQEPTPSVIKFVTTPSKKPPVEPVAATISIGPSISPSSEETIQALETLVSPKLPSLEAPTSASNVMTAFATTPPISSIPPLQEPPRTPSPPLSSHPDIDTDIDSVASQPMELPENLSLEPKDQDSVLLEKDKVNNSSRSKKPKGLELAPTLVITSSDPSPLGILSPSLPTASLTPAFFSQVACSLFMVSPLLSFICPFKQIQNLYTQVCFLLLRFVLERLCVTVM
To be noted: protein: recombinant; tags: N-terminal GST; dsDNA, one strand shown. The gist of the method:
as §1

The target of assay [16] is T10, ETV2 (Homo sapiens, UniProt O00321 1-342).
T10 sequence: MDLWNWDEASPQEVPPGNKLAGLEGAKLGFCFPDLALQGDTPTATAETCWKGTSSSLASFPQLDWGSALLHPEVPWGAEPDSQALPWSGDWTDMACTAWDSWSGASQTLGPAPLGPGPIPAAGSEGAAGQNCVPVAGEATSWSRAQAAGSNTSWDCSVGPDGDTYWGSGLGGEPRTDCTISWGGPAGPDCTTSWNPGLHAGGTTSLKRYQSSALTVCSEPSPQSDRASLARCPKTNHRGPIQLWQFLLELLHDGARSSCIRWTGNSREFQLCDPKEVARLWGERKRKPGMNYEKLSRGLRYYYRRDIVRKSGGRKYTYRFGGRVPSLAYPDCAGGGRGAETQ
The conditions noted are these: protein: recombinant; tags: N-terminal GST; dsDNA, one strand shown. The gist of the method: as §1

Assay [17] has as its target T11, ELF3 (Homo sapiens, UniProt P78545 1-371).
T11 sequence: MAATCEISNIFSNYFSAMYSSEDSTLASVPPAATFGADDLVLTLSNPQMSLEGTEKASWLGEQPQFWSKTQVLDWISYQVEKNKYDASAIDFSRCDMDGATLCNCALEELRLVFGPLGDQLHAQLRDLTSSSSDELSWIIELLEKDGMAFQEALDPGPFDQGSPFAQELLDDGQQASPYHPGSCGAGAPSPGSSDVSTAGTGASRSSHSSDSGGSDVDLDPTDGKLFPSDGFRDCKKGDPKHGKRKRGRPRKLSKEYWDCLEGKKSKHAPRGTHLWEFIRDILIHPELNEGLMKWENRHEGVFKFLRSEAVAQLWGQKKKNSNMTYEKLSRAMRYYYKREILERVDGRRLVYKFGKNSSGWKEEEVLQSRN
The conditions noted are these: protein: recombinant; tags: N-terminal GST; dsDNA, one strand shown. The gist of the method:
as §1

For assay [18], the target named is ETV1 (Homo sapiens, UniProt P50549 1-477). The conditions noted are these: protein: recombinant; tags: N-terminal GST; dsDNA, one strand shown. The gist of the method:
as §1

Chain of ETV5 (P41161 whole entry): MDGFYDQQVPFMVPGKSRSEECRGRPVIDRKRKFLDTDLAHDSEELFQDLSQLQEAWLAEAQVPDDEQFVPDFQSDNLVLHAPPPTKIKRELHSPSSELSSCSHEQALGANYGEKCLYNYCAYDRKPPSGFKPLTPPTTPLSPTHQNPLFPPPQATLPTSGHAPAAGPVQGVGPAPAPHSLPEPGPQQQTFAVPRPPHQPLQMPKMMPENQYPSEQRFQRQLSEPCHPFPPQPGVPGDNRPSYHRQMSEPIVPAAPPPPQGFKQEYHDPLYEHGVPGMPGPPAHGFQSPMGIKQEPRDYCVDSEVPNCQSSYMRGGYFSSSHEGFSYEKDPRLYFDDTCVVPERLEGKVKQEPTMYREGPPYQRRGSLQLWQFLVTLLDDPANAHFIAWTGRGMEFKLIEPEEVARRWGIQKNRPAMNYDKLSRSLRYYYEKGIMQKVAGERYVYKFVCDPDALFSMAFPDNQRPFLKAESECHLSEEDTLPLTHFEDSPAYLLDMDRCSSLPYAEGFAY
Chain of SPIB (Q01892 whole entry): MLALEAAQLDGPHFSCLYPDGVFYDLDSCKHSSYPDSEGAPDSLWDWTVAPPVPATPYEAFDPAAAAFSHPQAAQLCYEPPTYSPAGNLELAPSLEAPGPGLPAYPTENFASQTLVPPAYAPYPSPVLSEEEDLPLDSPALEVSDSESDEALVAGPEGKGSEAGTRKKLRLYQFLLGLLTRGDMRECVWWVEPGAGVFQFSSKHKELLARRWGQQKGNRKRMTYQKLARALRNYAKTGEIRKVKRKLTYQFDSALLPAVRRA
Chain of ETV1 (P50549 whole entry): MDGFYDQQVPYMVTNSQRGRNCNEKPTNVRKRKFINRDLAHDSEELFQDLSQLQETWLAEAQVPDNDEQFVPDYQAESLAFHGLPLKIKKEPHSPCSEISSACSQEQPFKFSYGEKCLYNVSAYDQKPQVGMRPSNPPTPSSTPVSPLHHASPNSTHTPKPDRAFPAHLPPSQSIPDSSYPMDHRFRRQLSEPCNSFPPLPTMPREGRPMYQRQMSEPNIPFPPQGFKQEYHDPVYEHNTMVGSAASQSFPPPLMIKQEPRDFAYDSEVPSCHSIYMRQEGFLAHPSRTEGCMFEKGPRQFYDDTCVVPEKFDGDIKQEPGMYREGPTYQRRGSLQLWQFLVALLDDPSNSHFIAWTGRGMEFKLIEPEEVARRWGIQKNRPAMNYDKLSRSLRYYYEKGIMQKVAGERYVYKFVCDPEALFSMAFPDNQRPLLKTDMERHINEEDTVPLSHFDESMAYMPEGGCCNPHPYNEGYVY
Chain of HSF1 (Q00613 whole entry): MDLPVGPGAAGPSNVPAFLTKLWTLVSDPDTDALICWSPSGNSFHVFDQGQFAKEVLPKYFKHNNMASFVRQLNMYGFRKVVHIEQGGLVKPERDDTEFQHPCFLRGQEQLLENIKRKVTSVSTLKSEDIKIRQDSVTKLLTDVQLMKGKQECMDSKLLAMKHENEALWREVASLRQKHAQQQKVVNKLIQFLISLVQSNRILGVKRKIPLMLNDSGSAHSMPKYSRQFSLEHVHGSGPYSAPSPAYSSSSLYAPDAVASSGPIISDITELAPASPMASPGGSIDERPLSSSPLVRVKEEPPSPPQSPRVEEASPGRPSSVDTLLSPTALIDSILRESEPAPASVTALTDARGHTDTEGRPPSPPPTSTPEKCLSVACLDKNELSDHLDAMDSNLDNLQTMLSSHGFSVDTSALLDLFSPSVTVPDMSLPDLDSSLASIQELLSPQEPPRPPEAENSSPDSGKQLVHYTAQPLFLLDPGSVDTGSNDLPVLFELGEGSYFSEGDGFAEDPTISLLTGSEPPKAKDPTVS

In the case of TGTACG, the binding signal in [1] was 1.18 fold enrichment (6-mer frequency, TF over GST control); in [2] it was 1.23 fold enrichment (6-mer frequency, TF over GST control); in assay [3], 1.08 fold enrichment (6-mer frequency, TF over GST control); in [4], 1.15 fold enrichment (6-mer frequency, TF over GST control); in assay [5], 1.11 fold enrichment (6-mer frequency, TF over GST control); in assay [6], 1.12 fold enrichment (6-mer frequency, TF over GST control). In addition, the binding signal in [7] is 1.19 fold enrichment (6-mer frequency, TF over GST control); in assay [8], 1.1 fold enrichment (6-mer frequency, TF over GST control); in assay [9] it was 1.23 fold enrichment (6-mer frequency, TF over GST control); in assay [10], 1.2 fold enrichment (6-mer frequency, TF over GST control); in [11], 1.23 fold enrichment (6-mer frequency, TF over GST control); in assay [12], 1.01 fold enrichment (6-mer frequency, TF over GST control). The binding signal in assay [13] is 1.23 fold enrichment (6-mer frequency, TF over GST control); in assay [14] it was 1.2 fold enrichment (6-mer frequency, TF over GST control); in [15], 1.34 fold enrichment (6-mer frequency, TF over GST control); in [16], 1.13 fold enrichment (6-mer frequency, TF over GST control); in assay [17], 1.13 fold enrichment (6-mer frequency, TF over GST control); in assay [18], 1.24 fold enrichment (6-mer frequency, TF over GST control).
